HT1080NT lethal – kills 2HG-producing HT-1080-NT fibrosarcoma cells; HT-1080-NT fibrosarcoma viability, CellTiter-Glo ATP luminescence, 48 h; Potency, µM (highest dose often 46.1 µM), for inactives: at the top dose activity, negative = less viability, actives largely listed as cytotoxic; 1.6% of 360,000 active; AID 686970;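 also: NT is the 2HG producing partner of a matched IDH1 knockdown line; 0% = DMSO-treated cells and -100% = media-only wells without cells; nearly all actives have a fitted effect of over 55% in size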
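A 48-hour cytotoxicity screen used HT-1080-NT cells plated 2 hours before compound delivery. ATP-based CellTiter-Glo luminescence measured viability, normalized to DMSO and no-cell controls.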
KB-3-1 cytotox – kills parental KB-3-1 adenocarcinoma cells; KB-3-1 viability, CellTiter-Glo ATP luminescence, 72 h; Potency, µM (top dose mostly 46.1 µM), actives largely listed as cytotoxic; 1.4% of 400,000 active; AID 1347075; also: nearly all actives have a fitted effect of over 60% in size
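KB-3-1 parental drug-naive adenocarcinoma cells in DMEM/10% FBS, incubated 72 h at 37 C with pin-transferred compounds across a concentration series. Viability by CellTiter-Glo luminescence; concentration-response curves fitted after normalization.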
TDP1 cell CPT – growth inhibition of DT40 Tdp1-/-;hTDP1 cells with camptothecin (screen for TDP1 inhibitors); chicken DT40 Tdp1-/-;hTDP1 cells + 20 nM CPT, ATP luminescence, 48 h; 12% of 420,000 active; AID 686979; Potency, µM (top dose mostly 46.2 µM), inactives show top-dose activity change, negative = growth inhibition, actives largely listed as inhibitors; also: nearly all actives have a fitted effect of over 55% in size
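Chicken DT40 Tdp1-/- cells complemented with human TDP1, 400 cells/well, exposed to compounds plus 20 nM camptothecin for at least 48 h at 37 C; viability read as ATP content by CellTiter-Glo luminescence.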
HT1080 IDH1KD tx – HT-1080 IDH1 knockdown cell toxicity (counter line); HT-1080 IDH1 knockdown viability, ATP luminescence, 48 h; Potency, µM (titrated, usually from 46.1 µM), without a hit: at the highest dose activity, negative = toxicity, most hits filed as cytotoxic; 2% of 360,000 active;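 also: 0% = DMSO wells and -100% = cell-free medium wells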
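Viability of IDH1-knockdown HT-1080 fibrosarcoma cells was assessed by CellTiter-Glo after 48 h at 37 °C with titrated compound; concentration-effect curves were classified by fit quality and response size.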
KB-V1 MDR tox – kills drug-selected multidrug resistant KB-V1 cells; Potency, µM (top dose mostly 46.1 µM), actives largely listed as cytotoxic; 3.4% of 400,000 active; KB-V1 MDR cells viability, CellTiter-Glo, 72 h; also: nearly all actives have a fitted effect of over 60% in size
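KB-V1 MDR subline cells in DMEM (phenol-red free, 10% FBS) exposed to compounds in qHTS concentration series for 72 h at 37 degrees C. Viability read by CellTiter-Glo luminescence; concentration-effect curves fitted after normalization and correction.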
DT40 TDP1 no CPT – qHTS for Inhibitors of human tyrosyl-DNA phosphodiesterase 1 (TDP1): qHTS in cells in absence of CPT. DT40 Tdp1-/- hTDP1 cells, no CPT, ATP luminescence, 48 h. Potency, µM (series often up to 46.2 µM), for the others: top-dose activity change, negative = growth inhibition, usual class: inhibitors. 15% of 420,000 active. AID 686978, 2013; also: nearly all actives have a fitted effect of over 55% in size
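Stably hTDP1-transfected Tdp1-null chicken DT40 cells were treated with library compounds minus camptothecin and grown for at least 48 hr at 37 °C, after which cellular ATP was quantified by luminescence.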
* hit, by the source's call; i = inactive; ? = inconclusive; . = no result given; [ ] = dose if it differs, or a comment. Shown are actives, neighbours in structure and some others; about 19% of the full set was active somewhere. Calls follow the shape of the dose curve; as a rule, active = well fitted curve in the direction sought with a large enough effect; inconclusive = small, poorly fitted or top-dose-only effect, or another doubt; inactive = no such curve, though single readings can be large; an effect the other way counts as inactive or inconclusive. Unless noted, % is scaled to controls: 0 for no effect and ±100 for the full control effect; potency is read from the fitted curve at half-maximal effect.

SMILES | HT1080NT lethal | KB-3-1 cytotox | TDP1 cell CPT | HT1080 IDH1KD tx | KB-V1 MDR tox | DT40 TDP1 no CPT
C=CCc1cccc(C2Nc3ccccc3C(=O)N2O)c1O (configuration not stated) | ? | ? | -21% | -26% | ? | -27%
COc1ccccc1NC(=O)C(Cc1ccccc1)NS(=O)(=O)c1ccc2c(c1)c(=O)n(C)c(=O)n2C (configuration not stated) | . | i | 23µM* | . | i | ?
COc1ccc(CCNC(=O)c2cc(=O)c3cc(C)ccc3o2)cc1OC | -1% | ? | ? | 2% | ? | 21µM*
C/C(=N\NC(=O)CNC(=O)C(c1ccccc1)c1ccccc1)c1ccc(C(C)(C)C)cc1 | ? | ? | 16µM* | ? | i | 16µM*
O=C(c1ccc2c(c1)OCO2)C1CCCN(C2CCN(CCc3ccccc3)CC2)C1 (configuration not stated) | 10µM* | i | 18µM* | 23µM* | i | 21µM*
Cc1ccc(C)c(Cn2c(=O)n(C)c(=O)c3sccc32)c1 | -16% | i | -19% | -13% | ? | ?
NC(Cc1ccc(Cl)cc1)c1csc(NC(=O)NCCc2ccccc2)n1 (configuration not stated) | 16µM* | ? | 23µM* | ? | i | ?
Cc1ccc(S(=O)(=O)/N=C(/Nc2c(C)cccc2C)c2ccccc2)cc1 | 3% | i | -69% | 2% | i | 1.6µM*
COc1ccc(CN2C(=O)CSCC2(C)C(=O)Nc2c(C)cccc2C)cc1 (configuration not stated) | 13% | i | -5% | 18% | ? | -28%
COc1ccc(Cn2ccc3nc(C)c(C(=O)Nc4cc(C)cc(C)c4)cc3c2=O)cc1 | . | i | ? | . | i | ?
COc1cccc(NC(=O)C2CC(=O)n3cnnc3S2)c1 (configuration not stated) | 1% | i | 2.9µM* | 10% | i | 5.2µM*
CCc1nc2nc(C)c(NS(=O)(=O)c3ccc(C(C)(C)C)cc3)c(=O)n2[nH]1 | . | i | 7% | . | i | 2%
Cc1ccccc1OCC(=O)Nc1c2c(nn1C(C)(C)C)CS(=O)(=O)C2 | 3% | i | -9% | -18% | i | -10%
Cc1nc(Sc2ccccc2)c(C#N)c(C)c1[N+](=O)[O-] | -28% | i | ? | ? | ? | 16µM*
Cc1cc(NC(=O)CCNS(=O)(=O)c2cccc3nsnc23)ccc1Br | . | i | -25% | . | i | -12%
COc1cccc(-c2c(-c3cc(OC)cc(OC)c3)n(C)c3ccc(-c4ccc5[nH]ccc5c4)cc23)c1 | -10% | ? | ? | -4% | i | ?
Cc1ccc(F)c(S(=O)(=O)NC(=O)C2(C)CCN2C(=O)Cc2ccsc2)c1 (configuration not stated) | 13% | i | 10% | 14% | i | -3%
CC(C)CC(=O)NCC(c1ccc2c(c1)OCO2)N1CCN(c2ccccc2)CC1 (configuration not stated) | . | i | ? | . | i | ?
COC(=O)c1ccc(OC)c(Cn2c(=O)n(C)c(=O)c3ccccc32)c1 | -12% | i | -11% | -9% | ? | -26%
CC(NC(=O)CSc1nc2c(c(C(F)(F)F)n1)CCc1ccccc1-2)c1ccccc1 (configuration not stated) | -14% | ? | ? | -10% | ? | 23µM*
Cc1ccc(S(=O)(=O)Nc2nc3ccccc3nc2N2CCN(c3ccccc3F)CC2)cc1 | -12% | i | 3% | -17% | i | 2%
Cc1ccccc1-n1c(SCc2ccc(Cl)cc2)nc2[nH]ncc2c1=O | . | i | 16µM* | . | i | 18µM*
COC(=O)CCCn1nc(NC(=O)c2ccco2)cc1C | -1% | i | -1% | 10% | i | 0%
COc1cccc(CNC(=O)C2CCN(C(=O)N3CCOc4ccc(Cl)cc43)CC2)c1OC | . | i | ? | . | i | 21µM*
O=C(COC(=O)CCc1ccccc1)Nc1ccc(F)cc1Cl | 14% | i | -4% | 20% | i | -22%
SMILES | HT1080NT lethal | KB-3-1 cytotox | TDP1 cell CPT | HT1080 IDH1KD tx | KB-V1 MDR tox | DT40 TDP1 no CPT
Cn1c(O)c(N=NC(=O)c2cc(-c3cccs3)nc3ccccc23)c2ccccc21 | -8% | i | ? | -19% | ? | ?
Clc1ccc(-n2ncc3c(NCCCn4ccnc4)ncnc32)cc1 | -5% | ? | ? | -1% | i | -24%
COc1ccccc1-n1c(SCC(=O)Nc2ccccc2F)nc2[nH]ncc2c1=O | 3% | i | 13µM* | -14% | i | -22%
Cc1ccc(-c2nc(CS(=O)CC(=O)N3CCN(c4ccc(Cl)cc4)CC3)c(C)o2)cc1 (configuration not stated) | . | ? | 16µM* | . | i | 21µM*
COc1ccccc1CNC(=O)COc1ccccc1C(=O)c1cnn(-c2ccccc2)c1 | -5%[9.24 µM] | i | 23µM* | -1% | i | ?
O=C(CCCOc1ccccc1)N1CCN(c2ccc(F)cc2)CC1 | -2% | i | ? | -6% | i | 18µM*
Cc1cccc(C(=O)O[C@@H]2[C@H](Cc3ccccc3)NS(=O)(=O)[C@H]3C[C@@H]4C=C[C@]23O4)c1 | 16% | ? | ? | 9% | i | 23µM*
COc1ccc(NC2=C(c3ccc(OC)cc3)C(=O)c3ccccc32)cc1 | -11% | i | 3.7µM* | 6% | 5.2µM* | ?
Cc1nnsc1C(=O)NC(C)c1ccccc1 (configuration not stated) | 0% | i | ? | 9% | i | -4%
CN1CCOc2c1cnn(CCO)c2=O | 24% | i | -6% | 10% | i | -12%
O=C(CCn1nc(-c2ccc(Cl)cc2)ccc1=O)N1CCN(c2ccc(F)cc2)CC1 | -11% | i | ? | -6% | i | 21µM*
CCC(C)(C)C1CCC(NC(=O)c2ccc(S(=O)(=O)N3CCOCC3)cc2)CC1 (configuration not stated) | 1%[9.24 µM] | ? | 15µM* | -28% | i | 23µM*
CCOC(=O)[C@H]1[C@H]2COc3ccc(Cl)cc3[C@@H]2N2C(=O)[C@@H](CO)NC(=O)[C@@]12C | 20% | i | ? | 0% | i | -23%

Assay outcomes as filed in PubChem BioAssay.
